This note sets out measurements from PubChem BioAssay (NCI).

Assay in all cases: NCI-60 one-dose screen, 48 h (100 = growth as untreated, 0 = no growth, -100 = all killed)
Details in all cases: 10 µM unless noted

For experiment [1], the system named is DU-145 prostate.
For experiment [2], the system named is K-562 leukemia.
Experiment [3] has as its system MALME-3M melanoma.
The test system of experiment [4] is MDA-MB-231 breast.
Experiment [5] relates to RXF 393 renal.
For experiment [6], the system named is SF-268 CNS.
The subject of experiment [7] is SF-295 CNS.
The test system of experiment [8] is SF-539 CNS.
For experiment [9], the system named is UACC-257 melanoma.
Experiment [10] has as its system M14 melanoma.

Each structure is given as a SMILES string. This is part of a sample that, as a whole, favours compounds with a hit. Of some 83,000 tested, about 20% had one in any assay.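 Plates (96-well) were seeded with cells, treated with compound at one concentration, and incubated for 48 hours before percent growth was determined.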 A number with no mark means an inactive call. Activity calls are given as the source filed them. The calls were made as follows: active = growth percent below 10; inactive = the rest.

On to `COC(=O)[C@]12CC[C@@H](C(C)=O)[C@@H]1[C@H]1CC[C@@H]3[C@@]4(C)C/C(=C/c5cccnc5)C(=O)C(C)(C)[C@@H]4CC[C@@]3(C)[C@]1(C)CC2`, for which the growth in [1] is 68.8%; in experiment [2] it was 18.3%; in experiment [3], 29.9%; in [4] it was 76.6%; in experiment [5], 30.9%; in experiment [6], 68.6%. Besides, the growth was 75.3% in [7], 81% in experiment [8], 58.1% in [9] and 56.7% in [10].

As for `O=C1Nc2ccccc2/C1=C/c1cn(CCCn2c3ccccc3c(=O)c3ccccc32)c2ccccc12`, the growth in experiment [1] is 102%; in [2], 91.7%; in [3], 98.7%; in [4], 67.9%; in experiment [5], 104%; in experiment [6], 79.2%. In addition, the growth in [7] is 91.5%; in experiment [8], 86.8%; in [9], 109%; in experiment [10], 91.1%.

Consider `CCN1CCN(C(=O)[C@]23CC[C@@H](C)[C@H](C)[C@H]2C2=CC[C@@H]4[C@@]5(C)C/C(=C/c6cccc(OC)c6OC)C(=O)C(C)(C)[C@@H]5CC[C@@]4(C)[C@]2(C)CC3)CC1`, for which the growth was 57.3% in experiment [1]; 16.3% in experiment [2]; 35.2% in [3]; 36.5% in [4]; 30.2% in experiment [5]; 45.5% in experiment [6]. Further, the growth in [7] is 50.7%; in experiment [8], 58.5%; in experiment [9] it was 46.4%; in experiment [10], 29.5%.

Consider `COC(=O)CNc1nc(N(C)O)nc(N(C)O)n1`, for which the growth is 34.7% in [1]; 35% in experiment [2]; 97.6% in experiment [3]; 43% in experiment [4]; 47.2% in experiment [5]; 34.3% in experiment [6]. The growth in [7] was 45.2%; in [8], 47.5%; in experiment [9], 76.9%; in experiment [10] it was 46%.

For `Nc1ncnc2nc(Br)[nH]c12`, the growth was 102% in experiment [1]; 89.6% in experiment [2]; 100% in experiment [3]; 99.8% in experiment [4]; 103% in experiment [5]; 98.3% in experiment [6]. Besides, the growth in experiment [7] is 102%; in experiment [8], 103%; in [9], 87.7%; in [10], 92.1%.

For `CN1CCN(c2ccc3nc(-c4[nH]ncc4Nc4ncnc5c4OCCCN5)[nH]c3c2)CC1`, the growth is -27.6% (active) in experiment [1]; 7.54% (active) in experiment [2]; -76.1% (active) in experiment [3]; -37.8% (active) in experiment [4]; -89.3% (active) in experiment [5]; -51% (active) in experiment [6]. Also, the growth was -90.4% (active) in experiment [7], -86.7% (active) in experiment [8], -20.5% (active) in experiment [9] and -74.9% (active) in experiment [10].

Consider `O=c1[nH]c(=S)[nH]c2nc[nH]c12`, for which the growth in experiment [1] is 107%; in experiment [2] it was 89.2%; in experiment [3], 112%; in experiment [4] it was 109%; in [5], 79.5%; in experiment [6] it was 97.9%. Moreover, the growth in [7] was 106%; in [8], 105%; in experiment [9], 96.6%; in [10] it was 90.7%.

Take `COc1ccc(C2CC(=O)c3c(nc4ccc(Cl)cc4c3N)C2)cc1` (stereo not given): the growth in [1] was 101%; in experiment [2], 93.4%; in experiment [3], 106%; in experiment [4], 114%; in experiment [5] it was 99.3%; in experiment [6], 108%. Further, the growth is 95.4% in [7], 107% in [8], 113% in experiment [9] and 103% in experiment [10].

Consider `O=C(N/N=C/c1ccccc1SSc1ccccc1/C=N/NC(=O)c1ccccc1)c1ccccc1`, for which the growth is 35.3% in experiment [1]; 18.3% in experiment [2]; 48.9% in experiment [3]; 44.7% in experiment [4]; 34.2% in [5]; 32% in [6]. In addition, the growth in [7] is 38.2%; in experiment [8], 26.9%; in experiment [9], 45.1%; in [10] it was 12.9%.

On to `N#Cc1c(-c2ccco2)nc2c(c(-c3ccccc3)nn2-c2ccccc2)c1-c1ccc(O)cc1`, for which the growth in experiment [1] is 75.8%; in experiment [2], 15.7%; in experiment [3], 35%; in [4], 82.4%; in experiment [5] it was 101%; in experiment [6], 67.6%. In addition, the growth in experiment [7] is 66.6%; in experiment [8], 82.5%; in experiment [9] it was 60.6%; in [10], 65.6%.

For `C=C(C)[C@@H]1CC[C@]2(C(=O)NNC(=O)c3cccnc3)CC[C@]3(C)[C@H](CC[C@@H]4[C@@]5(C)CCCNC(C)(C)[C@@H]5CC[C@]43C)[C@@H]12`, the growth in experiment [1] is 91.3%; in experiment [2], 1.18% (active); in experiment [3], 66.6%; in experiment [4], 87%; in experiment [5] it was 79.7%; in experiment [6], 87%. Also, the growth in experiment [7] is 90.3%; in experiment [8], 81.3%; in experiment [9], 61.9%; in experiment [10] it was 63.8%.

Regarding `COc1cc(/C=N/NC(=S)NNC(=S)NC2CCCCC2)cc(OC)c1OC`, the growth in [1] was 92.5%; in experiment [2], 88.6%; in [3] it was 95.2%; in experiment [4], 77.2%; in experiment [5], 95.6%; in [6], 102%. The growth is 98.7% in experiment [7], 94.8% in [8], 107% in experiment [9] and 95.2% in experiment [10].

For `N#Cc1c(-c2ccc(O)cc2)c2c(N)nn(-c3ccccc3)c2[nH]c1=O`, the growth is 109% in experiment [1]; 107% in experiment [2]; 105% in [3]; 97.8% in experiment [4]; 113% in [5]; 100% in experiment [6]. The growth was 110% in experiment [7], 95.7% in experiment [8], 109% in [9] and 99.4% in [10].

For `Cc1cc(N(CCCNc2ccnc3cc(Cl)ccc23)Cc2ccco2)nc(N2CCN(C)CC2)n1`, the growth was 55.6% in [1]; 12.9% in [2]; -49.6% (active) in experiment [3]; 14.4% in [4]; 35.9% in [5]; 56.1% in experiment [6]. Moreover, the growth in [7] was 57.1%; in experiment [8] it was -62.9% (active); in experiment [9] it was -63.2% (active); in experiment [10], -82.5% (active).

As to `CC1(C)CC[C@]2(CO)CC[C@]3(C)C(=CC[C@@H]4[C@@]5(C)CC[C@H](NCO)C(C)(C)[C@@H]5CC[C@]43C)[C@@H]2C1`, the growth in experiment [1] is -49.9% (active); in [2], -36.8% (active); in experiment [3] it was -76.3% (active); in experiment [4], -80% (active); in experiment [5], -88% (active); in experiment [6] it was 63.1%. Further, the growth was -30.5% (active) in experiment [7], -18.5% (active) in [8], 10.5% in [9] and -53% (active) in experiment [10].

Regarding `Cc1cc2nc3c4cc([N+](=O)[O-])cc([N+](=O)[O-])c4n(CCN(C)C)c3nc2cc1C`, the growth in experiment [1] was 92.1%; in experiment [2] it was 62.3%; in experiment [3] it was 76.5%; in experiment [4], 77.2%; in [5], 58.3%; in experiment [6] it was 74.1%. The growth in [7] is 62.9%; in experiment [8], 76.5%; in [9] it was 107%; in [10], 80.1%.

Consider `Cc1ccc2c(c1)c1nc3cc(C)c(C)cc3nc1n2CCN(C)C`, for which the growth is 20.5% in [1]; 8.09% (active) in experiment [2]; -8.13% (active) in [3]; 19.3% in [4]; 16.2% in [5]; 30.3% in experiment [6]. For the same molecule, the growth was 5.24% (active) in experiment [7], 11.4% in experiment [8], 13.1% in [9] and 13.3% in [10].

Turning to `CC(C)(C)n1cc(-c2ccnc(NCCCNS(=O)(=O)c3ccc(Cl)cc3)c2)c(-c2cccc(F)c2)n1`, the growth was 87% in experiment [1]; 24.8% in experiment [2]; 73.8% in [3]; 81.6% in [4]; 72% in experiment [5]; 86.6% in [6]. Besides, the growth was 68.2% in [7], 75% in [8], 93.1% in [9] and 77.7% in experiment [10].

As for `COc1cc(/C=C/c2cc(/C=C/c3ccc(O)c(OC)c3)n(-c3ccc(Cl)cc3)c(=O)n2)ccc1O`, the growth in [1] is 91.7%; in [2], 72.6%; in experiment [3], 100%; in experiment [4] it was 60.3%; in [5], 90.7%; in experiment [6], 76.1%. Moreover, the growth in experiment [7] is 97.3%; in [8] it was 78.1%; in experiment [9], 97%; in [10] it was 88.3%.

For the molecule `CC1(C)CC[C@]2(C(=O)NCCNCCN)CC[C@]3(C)C(=CC[C@@H]4[C@@]5(C)CCC(=O)C(C)(C)[C@@H]5CC[C@]43C)[C@@H]2C1`, the growth in experiment [1] was 32.5%; in experiment [2] it was -47.9% (active); in experiment [3], -65% (active); in [4] it was 6.83% (active); in experiment [5], 50.1%; in experiment [6], 72.7%. The growth was 96.7% in experiment [7], 76.5% in [8], 92.8% in [9] and -63.4% (active) in experiment [10].

Regarding `COc1ccccc1-n1cnc(N)c1C(=O)c1cc(OC)c(OC)c(OC)c1`, the growth in experiment [1] is 73.9%; in [2], 22%; in experiment [3], 50.1%; in experiment [4] it was 64.8%; in [5] it was 33%; in experiment [6], 38.5%. The growth in experiment [7] is 24.9%; in [8] it was 35.6%; in [9], 59.8%; in experiment [10] it was 44.5%.

As to `COc1cnc2c(c1)C(=O)c1c-2n(CCCNC2=NCCS2)c(=O)c2cc([N+](=O)[O-])ccc12`, the growth was -74.7% (active) in [1]; -14.9% (active) in [2]; -60.6% (active) in [3]; -58.4% (active) in experiment [4]; -2.16% (active) in experiment [5]; -39.4% (active) in experiment [6]. The growth in experiment [7] is 11.7%; in experiment [8], -66.5% (active); in experiment [9], 35.4%; in experiment [10], -73.5% (active).

Consider `C=C(C)[C@@H]1CC[C@]2(CN)CC[C@]3(C)[C@H](CC[C@@H]4[C@@](C)(CCCN)[C@H](C(=C)C)CC[C@]43C)[C@@H]12`, for which the growth in experiment [1] was 94.8%; in experiment [2], 1.94% (active); in experiment [3] it was 80.2%; in experiment [4], 92.8%; in experiment [5] it was 79%; in experiment [6], 79.9%. For the same molecule, the growth in [7] is 101%; in experiment [8], 90.4%; in experiment [9], 99.7%; in experiment [10] it was 75.2%.

Turning to `CC(=O)OC[C@]12CC[C@@H](/C(C)=N/O)[C@@H]1[C@H]1CC[C@@H]3[C@@]4(C)CCCNC(C)(C)[C@@H]4CC[C@@]3(C)[C@]1(C)CC2`, the growth in experiment [1] is 77.3%; in experiment [2], 41.3%; in experiment [3], 89.2%; in [4], 82.7%; in experiment [5], 71.2%; in experiment [6], 62.8%. In addition, the growth in [7] is 84.5%; in experiment [8], 79.5%; in experiment [9] it was 81.4%; in [10], 78.1%.

For `Cc1cc2nc3c4cc(O)ccc4n(CCN(C)C)c3nc2cc1C`, the growth in [1] was 6.38% (active); in experiment [2] it was 7.53% (active); in experiment [3], -61.6% (active); in experiment [4], -5.62% (active); in experiment [5], -54% (active); in experiment [6], 9.22% (active). Moreover, the growth was -19.8% (active) in experiment [7], -13.1% (active) in experiment [8], -15.1% (active) in experiment [9] and -33.7% (active) in [10].
